Screening data: PubChem BioAssay, Broad Institute
Tg IFNy HTS: T. gondii growth inhibition with IFN-gamma, primary screen, cell-based; actives 3.8% (n = 69,000); activity change, negative = inhibition, % (concentration not given with the values); Toxoplasma gondii growth in IFN-gamma-treated host cells; hits give low values; AID 1259416, 2018; in the data active = activity change below about -70%, passing the limit was not always enough;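 note: host cells are HeLa cells infected with Toxoplasma gondii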
Of the large screens only hits and unclear results are named; the others gave an inactive call. This is one part of a sample in which hits are shown more often than they occur.

Cn1cc(-c2cc3n(n2)CCC(=O)N3CC(=O)NCc2ccccn2)c2ccccc21	none
Cc1cc(S(=O)(=O)N(C)Cc2cc(C3CCNCC3)nn2C)ccc1F	none
CC(=O)c1cccc(-c2cc3c(n(C)c2=O)CCN(C(=O)c2ccc4[nH]c5c(c4c2)CCCC5)C3)c1	none
Cc1ccc2c(c1C)-n1cccc1C1(CCN(C(=O)c3ccc(C#N)cc3)CC1)N2	none
CN(C)C(=O)N1CCOC2(CCCN(c3cccc(C#N)n3)C2)C1 (centres undefined)	none
Cn1cnc2c(-c3cccnc3)nc(C3CCN(C(=O)c4ccccn4)CC3)cc21	none
O=C(Nc1ccc(Cl)cc1)OCc1cccc(COC(=O)Nc2ccc(Cl)cc2)n1	Tg IFNy HTS -98
COc1ccc(C2(C(=O)N3CCCC(O)(CO)C3)CC2)cc1 (centres undefined)	none
Cc1ccc(CN2CC[C@@H](O)[C@@H]2Cc2cnn(C)c2)s1	none
CCOCC1CCC2(CCN(C(=O)COc3ccccc3)CC2)N1C (centres undefined)	none
O=C1N(Cc2ccccc2)C(=O)C2(CCN(CC3CC=CCC3)CC2)N1CCc1ccccc1 (centres undefined)	none
COc1ccc(CCC(=O)NCCc2sc(-c3ccc(F)cc3)nc2C)cc1	none
COCCn1c(C)cc(-c2csc(N)n2)c1C	none
O=C1OC(=O)C2C1[C@@H]1CC[C@H]2O1 (some centres undefined)	Tg IFNy HTS -77
CC(=O)Nc1nonc1-c1ccccc1	none
Nc1ncccc1CN1CCCC(CCc2ccc(F)cc2)C1 (centres undefined)	none
C[C@@H]1CN([C@@H](C)CO)C(=O)Cc2cc(NC(=O)C3CCCCC3)ccc2O[C@H]1CN(C)Cc1ccc(Cl)c(Cl)c1	none
COCCN1C(=O)CCC12CCN(C(=O)c1conc1C)CC2	none
C[C@]12CC[C@@H]3c4ccc(O)cc4CC[C@H]3[C@@H]1C[C@@H](O)[C@@H]2O	none
FC(F)(F)c1cccc(N2CCN(c3nc(-c4ccc(Cl)cc4)nc4ccccc34)CC2)c1	none
O=C(O/N=C1/CCCc2occc21)c1ccccc1	none
Cc1cncc(C(=O)N2CCOCC3(CCC(Cn4cncn4)O3)C2)c1 (centres undefined)	none
C[C@@H]1CN([C@@H](C)CO)C(=O)Cc2cc(NS(=O)(=O)c3ccc(Cl)cc3)ccc2O[C@H]1CN(C)C(=O)Nc1ccc(C(F)(F)F)cc1	none
Cc1cccc(-c2nnc(-c3nc(NCc4ccc(C)o4)c4ccccc4n3)o2)c1	Tg IFNy HTS -80
CC(=O)N1C[C@@H]2C3(CCN(C(=O)Nc4ccccc4)CC3)CC[C@]2(C(=O)N2CCCC2)C1	none
COc1cc2c(cc1C1CC(=O)Nc3[nH]ncc31)CCC2 (centres undefined)	none
Cc1cccc(NC(=O)CN2C(=O)CCc3cc(S(=O)(=O)N4CCCCC4)ccc32)c1	none
COCc1ccc(C(=O)NC2CCCc3c2cnn3C)o1 (centres undefined)	none
O=C(C1CCC1)N1CC[C@H]2CN(Cc3ccccc3)S(=O)(=O)[C@@H]2CC1	none
Cc1nc2n(c(=O)c1CCN1CCC(c3noc4cc(F)ccc34)CC1)CCCC2O (centres undefined)	none
Cc1nc(-n2cnnc2)ccc1-c1cccc(Cl)c1Cl	Tg IFNy HTS -84
CN1CCn2nc(C(=O)NC3c4ccccc4-c4ccccc43)cc2C1	none
Cc1nn(C)c(C)c1CCC(=O)N(C)Cc1cc(C(C)(C)C)n[nH]1	none
CN1CCN(c2cc(C(=O)Nc3ccc(OCc4ccccc4F)cc3)ccn2)CC1	Tg IFNy HTS -76
CCn1cc(CN(CCCN(C)C)Cc2ccc(C)o2)c(C)n1	none
Cc1cccnc1CN1CCC2(CC(NC(=O)c3cnn(C)c3)C2)C1 (centres undefined)	none
O=C(O)c1cccc(-c2ccc3c(c2)OCO3)c1	Tg IFNy HTS -75
Cc1cc(C(=O)NCCc2c[nH]c3ccccc23)c2c(=O)n(C)c(=O)n(C)c2n1	none
C[C@@H]1CN([C@@H](C)CO)S(=O)(=O)c2ccc(-c3cccc(C#N)c3)cc2O[C@H]1CN(C)C(=O)c1ccccc1	Tg IFNy HTS -99.1
CN(Cc1cc2n(n1)CCNC2)Cc1cc(-c2ccccn2)no1	none
O=C(c1ncoc1-c1ccccc1)N1CCOC(c2ccc(Cl)cc2)C1 (centres undefined)	none
CCCN(C(=O)c1ccc(OC)cc1)C1(C(=O)NCc2ccccc2)CCN(C(C)=O)CC1	none
Cc1oc(C(C)C)cc1C(=O)NCC1CCCN(S(C)(=O)=O)C1 (centres undefined)	none
CC(C)c1nccn1C(C)C(=O)N1CCN(C)C2(CCN(C)CC2)C1 (centres undefined)	none
CCOC(=O)c1nc(NCCOC)c2ccccc2n1	none
COc1cc2sc(NC(=O)C(C)(C)n3cncn3)nc2cc1Cl	none
Cc1ccc(-c2nc(CNC(=O)CCN3Cc4ccccc4C3=O)no2)cc1	none
CS(=O)(=O)N1CCO[C@H]2[C@@H](Oc3ccccn3)CC[C@H]21	none
O=C(NCCc1csc(-c2ccc(F)cc2)n1)c1ccc(F)cc1	Tg IFNy HTS -79
O=C(Cn1ncc2c(N3CCN(c4ccccc4)CC3)ncnc21)Nc1ccc(OC(F)(F)F)cc1	none
CC(=O)N1CCC(C(=O)NCc2ccccc2)(N(C(=O)c2ccc(C)cc2)C2CCCC2)CC1	none
COc1ccc(C)cc1NC(=O)c1c(O)c2ccccc2n(-c2ccccc2)c1=O	none
CO[C@@H]1CN(C)C(=O)c2cc(NC(=O)Nc3c(C)noc3C)ccc2OC[C@H](C)NC[C@@H]1C	Tg IFNy HTS -76
CCOC(=O)c1cc(-c2csc(CS(=O)(=O)c3ccccn3)n2)on1	none
CN1CCC2(CC1)N=C(c1ccccc1O)CC(c1ccccc1O)N2 (centres undefined)	none
CCOc1ncccc1-c1cc(Cl)ccc1O	none
Cc1ccc(C2=NC3(CCN(Cc4ccccc4F)CC3)NC2=O)cc1C	none
O=C(Cn1ncc2c(N3CCN(c4ccccn4)CC3)ncnc21)NCc1ccco1	Tg IFNy HTS -97
CC(C)=CCc1c2c(c3occ(-c4ccc(O)cc4)c(=O)c3c1O)C=CC(C)(C)O2	Tg IFNy HTS -82.2
O=c1cc(-c2ccc(O)c(O)c2)oc2cc(O)cc(O)c12	none
O=C(COc1ccc(Cl)cc1)ON=C1C2CC3CC(C2)CC1C3	none
COc1ccc2c(c1)CC(C(=O)NCCc1cnccn1)CO2 (centres undefined)	none
COc1cc(C2CC(=O)c3cnn(-c4nc(C)cc(C)n4)c3C2)cc(OC)c1OC (centres undefined)	none
CCS(=O)(=O)N1C[C@@H]2CN(Cc3ccoc3)CCO[C@H]2C1	none
CCOC(=O)c1[nH]ncc1-c1ccc(Cl)cc1Cl	Tg IFNy HTS -95
O=C(O)c1cccnc1CN(Cc1ccsc1)C1CC1	none
C[C@@]1(O)CCN(C(=O)CN2CCCCCC2=O)C[C@@H]1Cc1ccccc1	none
CCCNC(=O)Cn1ncc2c(N3CCN(c4ccccn4)CC3)ncnc21	none
CCOC(=O)c1cccc(NC(=O)Nc2ccc(-c3nc(-c4ccc(C)cc4C)co3)cc2)c1	none
COc1ccc(NC(=O)C2OC3OC(C)(C)OC3C3OC(C)(C)OC23)cc1 (centres undefined)	Tg IFNy HTS -94
COc1cccc(-n2c(=O)c(C(=O)NCc3cccc(C)c3)c(O)c3cccnc32)c1	none
O=c1[nH]c2cc(F)ccc2c(O)c1-c1nc(-c2cccc(F)c2)no1	none
Cc1ccc(CN2CCN(Cc3cnc(N4CCCC4)s3)CC2=O)cc1	none
Cc1oc(-c2ccc(Cl)cc2)nc1Cn1ccn2nc(-c3ccc4c(c3)OCO4)cc2c1=O	none
Cc1cc(C(=O)N2CCCC(c3ccc(Cc4ccc(Cl)cc4)cn3)C2)nc(N(C)C)n1 (centres undefined)	Tg IFNy HTS -89.7
